MEKK2 WT-MEK5 = raises or lowers MEK5 binding to wildtype human MEKK2 PB1 domain | bead flow cytometry, Alexa488-MEK5 binding to MEKK2 WT; actives lie on both sides | 290,000 tested, 1.1% active | Q9Y2U5 | binding response (% of control), % at 10 µM; in the data active = binding response below about 67% or above about 130%
VLA-4 inh = inhibition in a human VLA-4 binding assay | P13612 | VLA-4 expressing cells, ligand binding flow cytometry | inhibition, % (about 7 µM as worked out from the volumes in the protocol) | 330,000 tested, 0.2% active | AID 2557; in the data active = inhibition above about 50%
MEKK3 PB1 HTS = modulators (inhibitors or enhancers) of MEK5 binding to human MEKK3 PB1 domain; Q99759; bead-based flow cytometry, Alexa488-MEK5 binding to MEKK3; actives lie on both sides; 0 = blocked by unlabeled MEK5, 100 = vehicle; binding response (% of control), % at 10 µM; 290,000 tested, 1.4% active; AID 1529;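 active = binding response more than 3 SD above or below the average of its plate-row segment, actives on both sides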;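 also: Alexa488 bead fluorescence after subtracting the streptavidin-only scavenger bead signal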
MEKK2 mut-MEK5 = signal of MEK5 binding to mutant human MEKK2 PB1 domain; percent response, % at 10 µM; 290,000 tested, 0.35% active; bead flow cytometry, Alexa488-MEK5 binding to MEKK2 mutant; in the data active = percent response above about 24%, passing the limit was not always enough
MEKK2wt confirm = raises or lowers MEK5 binding to wildtype human MEKK2, retest. shares compounds with MEKK3 PB1 HTS. bead flow cytometry, Alexa488-MEK5 binding to MEKK2 WT; actives lie on both sides. binding response (% of control), % at 10 µM. 5,900 tested, 2.4% active. AID 1892; in the data active = binding response below about 16% or above about 210%; inactive = in between
MEKK2mut-MEK5 = signal of MEK5 binding to mutant human MEKK2, retest; shares compounds with MEKK3 PB1 HTS; bead flow cytometry, Alexa488-MEK5 binding to MEKK2 mutant; percent response, % at 10 µM; 5,900 tested, 2% active; AID 1893; in the data active = percent response mostly above about 71%, no sharp cut-off; inactive = mostly below about 38%;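 also: higher means compound restores mutant binding toward wildtype level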
MEKK3 confirm = MEKK3-MEK5 PB1 inhibition, single concentration confirmation; 5,900 tested, 1.8% active; bead flow cytometry, Alexa488-MEK5 binding to MEKK3; active compounds read low; binding response (% of control), % at 10 µM; AID 1894; shares compounds with MEKK3 PB1 HTS;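 active = binding response below 72% of control, or above a set upper limit, though filed actives all read lower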;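 also: 100% = DMSO only wells and 0% = binding blocked by excess unlabeled MEK5; lower values mean stronger disruption of MEK5 binding to MEKK3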
An asterisk follows results filed as active; i = inactive; · = not tested or not shown; [ ] = dose if it differs, or a comment. Most compounds without a hit are left out; they make up all but 2.2% or so of the library.

SMILES | MEKK2 WT-MEK5 | VLA-4 inh | MEKK3 PB1 HTS | MEKK2 mut-MEK5 | MEKK2wt confirm | MEKK2mut-MEK5 | MEKK3 confirm
CC(C)OC(=O)CSc1nc2ncccc2[nH]1 | 45.0*[inhibitor] | -2.6 | 33.0*[inhibitor] | -14.0 | 100.0 | -2.0 | 102.0
CC(C)CC(=O)NC(=S)N(Cc1ccccc1)Cc1ccccc1 | 107.0 | 6.5 | 148.0* | 1.0 | · | · | ·
CC(=O)c1ccc(N2C(=O)CC(N3CCN(S(=O)(=O)c4ccc(C)c(C)c4)CC3)C2=O)cc1 (centres undefined) | · | 8.9 | · | · | · | · | ·
COc1ccccc1CNC(=O)CCCNC(=O)Cn1cnc2sc(C)c(C)c2c1=O | 107.0 | 15.7 | 101.0 | 2.0 | · | · | ·
COc1ccc(CNCCCSc2ncccn2)cc1OC | 132.0 | 2.1 | 111.0 | 30.0* | 123.0 | 14.0 | 102.0
CCCOc1ccc(C(F)(F)F)cc1NC(=O)C1CC(=O)N(Cc2ccco2)C1 (centres undefined) | · | 9.4 | · | · | · | · | ·
C#CCOCCOCCOCCNc1nc(N2CCN(C(=O)[C@H](CCCCN)n3cc(CCCC)nn3)CC2)nc(N2CCN(C(=O)[C@H](CCCCN)n3cc(CCCC)nn3)CC2)n1 | 159.0* | · | 110.0 | 13.0 | 152.0 | 32.0 | 104.0
CC(C)(C)c1n[nH]c(=S)n(/N=C/c2cccs2)c1=O | 109.0 | 1.3 | 147.0* | 0.0 | 104.0 | 15.0 | 104.0
COc1cccc(C(=S)N2CCCC2)c1OC | 96.0 | -14.4 | 101.0 | 1.0 | · | · | ·
O=c1[nH]nc(CNc2ccc(C(F)(F)F)cc2)c2ccccc12 | 103.0 | 9.7 | 109.0 | 0.0 | · | · | ·
Cc1ccc(C)n1-c1ccc(-c2ccn[nH]2)cc1 | · | 0.1 | 15.0*[inhibitor] | 190.0* | 101.0 | -2.0 | 102.0
CC1=CS(=O)(=O)CC1Sc1ncn[nH]1 (centres undefined) | 76.0 | 2.6 | 64.0*[inhibitor] | 5.0 | 42.0 | 0.0 | 81.0
CCOc1ccc(NC(=S)Nc2ccccc2C2(C)CC2)cc1 | 101.0 | -11.3 | 101.0 | 1.0 | · | · | ·
CC(C)Cn1c(NCCO)nc2ccccc21 | 70.0 | -0.1 | 61.0*[inhibitor] | -14.0 | 100.0 | 9.0 | 101.0
Cc1ccc2c(=O)n3c(nc2c1)C(Cc1ccccc1)NC(=O)c1ccc(Cl)cc1-3 (centres undefined) | · | -0.6 | · | · | · | · | ·
CN(C)c1nc(Oc2ccc(/C=N/O)cc2)nc(N(C)C)n1 | 102.0 | 12.7 | 103.0 | 8.0 | · | · | ·
COc1ccc(Cn2c(C)nc3c(c(=O)c4ccccc4n3C)c2=O)cc1 | 102.0 | -1.4 | 104.0 | 21.0 | · | · | ·
O=C(C[n+]1cc(-c2ccc(Cl)cc2)n2c1CCC2)Nc1nc(-c2ccc(F)cc2)cs1 | 177.0* | 6.0 | 118.0 | 35.0 | 197.0 | 47.0 | 101.0
COc1ccccc1NS(=O)(=O)c1cc(NC(=O)c2cnccn2)ccc1N1CCOCC1 | 72.0 | 8.2 | 58.0*[inhibitor] | -24.0 | 105.0 | 6.0 | 102.0
Cc1c(NC(=O)/C(=C\c2ccccc2)NC(=O)c2ccccc2)c(=O)n(-c2ccccc2)n1C | 125.0 | 2.6 | 130.0* | 8.0 | 102.0 | 0.0 | 101.0
Cc1ccc(NC(=O)c2ccccc2Br)cc1S(=O)(=O)N(C)C | 96.0 | 3.4 | 106.0 | -4.0 | · | · | ·
O=[N+]([O-])c1cc(CN2CCCC2)ccc1Sc1ccc(Cl)cc1 | 149.0* | 29.0 | 109.0 | 34.0 | 122.0 | 15.0 | 105.0
CCOC(=O)COn1c(=O)c(-c2cccs2)[n+]([O-])c2ccccc21 | 26.0*[inhibitor] | -133.2 | 15.0*[inhibitor] | -8.0 | 102.0 | 4.0 | 102.0
COc1ccc(Cl)cc1NC(=O)NCCN1CCCCC1 | 106.0 | -5.0 | 103.0 | 3.0 | · | · | ·
S=c1[nH]nc(-c2ccc(Cl)cc2)n1CCCN1CCOCC1 | 119.0 | -9.2 | 118.0 | 431.0* | 100.0 | -6.0 | 103.0
CSc1cccc(N2CC(C(=O)Nc3cccc(S(=O)(=O)N4CCCC4)c3)CC2=O)c1 (centres undefined) | · | 6.7 | · | · | · | · | ·
NS(=O)(=O)c1ccc(NC(=O)COC(=O)C2(c3ccccc3F)CCCC2)cc1 | 105.0 | 2.6 | 107.0 | 4.0 | · | · | ·

Source: PubChem BioAssay
